Inconclusive results are not listed. Unmarked numbers belong to inactive results. Calls of active or inactive are those of the source. Calls come from the whole dose curve; as a rule, active = well fitted inhibition curve with a large enough effect; inconclusive = small, poorly fitted or top-dose-only effect; inactive = flat fitted curve, though single readings scatter.
Tested on: astro (control astrocytes)
Experiment: Drug repurposing screens with cells derived from glioblastoma tumor samples (AID 1345199); note: nearly all actives have a fitted effect of over 40% in size
Details: viability, ATP luminescence, 48 h; series mostly up to 45.9 µM; activity, negative = cell killing: at the top concentration
Procedure, shortened: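 Four patient lines of CD133+ GBM neurospheres were screened at several concentrations; hits were retested in those lines plus three slower-growing GBM lines, using 48-hour treatment and ATP-based viability.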
% is set by controls: 0 for no effect and ±100 for the full control effect; potency is the fitted concentration of half-maximal effect.

Structure (SMILES)	activity, negative = cell killing	Potency
CNCCC(Oc1ccccc1OC)c1ccccc1 (centres undefined)	-8.67%	
CCCCNc1ccc(C(=O)OCCN(C)C)cc1	-23.2% [at 21.2 µM]	
c1cnc(N2CCN(Cc3ccc4c(c3)OCO4)CC2)nc1	-7.06%	
CN1CCN(C2=Nc3ccccc3Oc3ccc(Cl)cc32)CC1	-27.6% [at 21.2 µM]	
COCC(=O)O[C@]1(CCN(C)CCCc2nc3ccccc3[nH]2)CCc2cc(F)ccc2[C@@H]1C(C)C		10 µM (active)
C[C@]12CC[C@@H]3c4ccc(O)cc4C[C@@H](CCCCCCCCCS(=O)CCCC(F)(F)C(F)(F)F)[C@H]3[C@@H]1CC[C@@H]2O (some centres undefined)	-0.603%	
CC(C)[N+](C)(CCOC(=O)C1c2ccccc2Oc2ccccc21)C(C)C	-7.77%	
NC1=NCC2c3ccccc3Cc3ccccc3N12 (centres undefined)	-23.2%	
CN(C)CCOC(=O)COc1ccc(Cl)cc1	-10.1% [at 21.2 µM]	

From PubChem BioAssay (NCATS)
